4 compounds from PubChem BioAssay (NCATS) can be followed below.

Assay [1] in a line: Cell Viability - BJ (AID 421; calls by dose curve;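 note: potency is the fitted concentration of half-maximal effect; cells exposed to compound for 40 hours at 37 °C before readout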). Particulars: BJ fibroblast viability, qHTS. The method in brief:
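Cytotoxicity as drop in intracellular ATP (CellTiter-Glo, 20 min RT) after 40 hr compound exposure of BJ fibroblasts at 37 °C. Titrations scaled between DMSO and 100 uM tamoxifen, Hill-fitted for AC50.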
For orientation: Quantitative high-throughput screening tests each substance at several concentrations.

Assay [2] in a line: Cell Viability - Jurkat (AID 426;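 active = dose-dependent loss of cell ATP signal giving a full or clear fitted curve, ranked by lower potency value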;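 note: potency is the fitted concentration of half-maximal effect; cells exposed to compound for 40 hours at 37 °C before ATP read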). Particulars: qHTS. The method in brief:
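Luminescent ATP read-out (CellTiter-Glo, 20 min at room temperature) after 40 hr compound exposure at 37 °C of Jurkat E6-1 cells, 5000/well. Decreased ATP taken as cytotoxicity; AC50 from standard Hill equation.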

Assay [3] is described as follows: Cell Viability - Hek293 (AID 427;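 active = compounds whose dose-response curve shows a full or clear partial loss of cell viability, called from curve shape rather than a numeric limit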;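 note: potency is the fitted concentration of half-maximal effect; cells exposed to compound for 40 hours at 37 °C before reading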). Particulars: qHTS. The method in brief: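 Luminescent ATP content (CellTiter-Glo, 20 min at room temperature) was measured after a 40 hr, 37 °C compound exposure of HEK293 cells. AC50 values came from Hill-equation fits of qHTS concentration-response data normalized to DMSO and 100 uM tamoxifen.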
The nature of assay [4]: Cell Viability - HepG2 (AID 433; calls by dose curve;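 note: potency is the fitted concentration of half-maximal effect; cells exposed to compound for 40 hours; potency for ATP loss meaning cytotoxicity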). Conditions: qHTS. The method in brief: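 ATP luminescence (CellTiter-Glo) after 40 h compound exposure, 37 °C, HepG2, 1500 cells/well, complete medium. Normalized: DMSO = basal, 100 uM tamoxifen = 100% inhibition. AC50 via standard Hill equation.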
Assay [5] is described as follows: Cell Viability - MRC5 (AID 434; calls by dose curve;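 note: potency is the fitted concentration of half-maximal effect; cells exposed to compound for 40 hours at 37 °C; potency reflects cytotoxicity seen as loss of intracellular ATP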). Conditions: MRC5 lung fibroblast viability, qHTS. The method in brief: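 ATP luminescence read-out (CellTiter-Glo, 20 min RT) after 40 hr, 37 °C compound exposure of 1500 MRC5 cells/well. Data normalized to DMSO (basal) and 100 uM tamoxifen (100% inhibition); AC50 from standard Hill equation.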
Assay [6] in a line: Cell Viability - SK-N-SH (AID 435; calls by dose curve; note: potency is the fitted concentration of half-maximal effect). Particulars: SK-N-SH neuroblastoma cell viability qHTS. In outline: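 CellTiter-Glo ATP luminescence, 20 min RT read; cells pre-plated 5 hr, compound 40 hr at 37 °C, 1500 cells/well, complete medium. Normalized DMSO = 0, 100 uM tamoxifen = 100% inhibition; Hill-fit AC50.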
For assay [7], the target named is Mitogen-activated protein kinase 10 (Mus musculus) (UniProt Q61831). In words: JNK3 AlphaScreen Assay (AID 530; active = well fitted curve in either direction with a large enough effect, not every such curve was filed as active;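 note: kinase came from lysate of stimulated human HepG2 cells; signal reports phosphorylation of biotinylated GST-cJun 1-79 at Ser73 with 10 µM ATP; % is set by controls: 0 for no effect and ±100 for the full control effect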). Particulars: JNK3 lysate, c-Jun phosphorylation; series mostly up to 57.1 µM. The method in brief: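 HepG2 lysate (IL-1b/TNFa pre-activated) + biotin-GST-cJun 1-79 + anti-pSer73 cJun; cpd titration, 15 min RT; ATP 10 uM start; Tris pH 7.6, MgCl2, DTT, vanadate; beads in EDTA buffer; AlphaScreen.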
On the technique in general: Alpha assays give light when donor and acceptor beads are brought close together.

The nature of assay [8]: Cell Viability - N2a (AID 540).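 Note: plate controls were DMSO alone for no effect and tamoxifen control for full effect; nearly all actives have a fitted effect of over 45% in size.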 Conditions: N2a mouse neuroblastoma cell viability; activity change, negative = cytotoxicity: at 92.2 µM (top of the series). In outline:
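N2a mouse neuroblastoma, 1500 cells/well, 5 hr settle; compound 40 hr, 37 °C; CellTiter-Glo 20 min RT; luminescence; Hill-fit AC50.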

A short description of assay [9]: Cell Viability - NIH 3T3 (AID 541).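 Note: cells exposed to compound for 40 hours; plate controls were DMSO alone for no effect and tamoxifen positive control for full effect; nearly all actives have a fitted effect of over 25% in size.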 Particulars: NIH 3T3 cell viability, qHTS; activity change, negative = cytotoxicity: at 92.2 µM (top of the series). The method in brief: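 qHTS format; 40 hr compound exposure, 37 °C; CellTiter-Glo luminescence (cellular ATP) read-out after 20 min at RT. Decrease in ATP = cytotoxicity; AC50 from standard Hill fit.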
Assay [10] is described as follows: Cell Viability - HUV-EC-C (AID 542).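 Note: cells exposed to compound for 40 hours; % is set by controls: 0 for no effect and ±100 for the full control effect; nearly all actives have a fitted effect of over 35% in size.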 Conditions: HUV-EC-C endothelial cell viability, qHTS; series mostly up to 92.2 µM. The method in brief:
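Luminescent ATP read-out (CellTiter-Glo, 20 min room temperature) after 40 hr compound treatment of HUV-EC-C cells at 37 °C. Concentration-response data fitted with the standard Hill equation to give AC50; tamoxifen and doxorubicin served as positive controls.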

Assay [11] in a line: Cell Viability - H-4-II-E (AID 543).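 Note: cells exposed to compound for 40 hours; % is set by controls: 0 for no effect and ±100 for the full control effect; nearly all actives have a fitted effect of over 35% in size.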 Conditions: H-4-II-E rat hepatoma viability; series mostly up to 92.2 µM. The method in brief:
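qHTS, rat hepatoma H-4-II-E, 1500 cells/well; 40 hr compound exposure, 37 °C; CellTiter-Glo ATP luminescence after 20 min RT; AC50 by standard Hill fit.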

Assay [12] is described as follows: Cell Viability - SH-SY5Y (AID 544).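 Note: cells exposed to compound for 40 hours; nearly all actives have a fitted effect of over 55% in size.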 Particulars: SH-SY5Y neuroblastoma cell viability; viability change, negative = cytotoxic: at 92.2 µM (top of the series). In outline:
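SH-SY5Y, 1500 cells/well, 5 hr pre-incubation 37 °C; cpd 40 hr 37 °C; CellTiter-Glo 20 min RT; luminescence (ATP) read. qHTS concentration-response, Hill fit → AC50. Tamoxifen, doxorubicin as positive controls.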

Assay [13] is described as follows: Cell Viability - Renal Proximal Tubule (AID 545).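 Note: cells exposed to compound for 40 hours; nearly all actives have a fitted effect of over 40% in size.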 Conditions: renal proximal tubule cells viability, primary cells of rat origin; series mostly up to 91.7 µM. The method in brief: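 Rat kidney proximal tubule cells, freshly isolated; 1000 cells/well, 5 hr settle, compound 40 hr 37 °C. CellTiter-Glo 20 min RT, luminescence read. AC50 by standard Hill fit.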
Assay [14] in a line: Cell Viability - Mesenchymal (AID 546).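 Note: cells exposed to compound for 40 hours before reading.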 Conditions: mesenchymal cells viability, qHTS; series mostly up to 91.7 µM. The method in brief:
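Human renal mesenchymal cells (glomerulus-derived), 1000 cells/well, 5 hr 37 °C pre-incubation; compound 40 hr, 37 °C; CellTiter-Glo, 20 min RT; luminescence; AC50 via Hill equation.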

Assay [15] is described as follows: Cellular Toxicity (caspase-3) Jurkat (AID 655).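 Note: cells exposed to compound for 16 h at 37 °C before reading.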 Particulars: Jurkat caspase-3 activation, luminescence; caspase-3 activation: at 92.2 µM (top of the series), DMSO = 0%, tamoxifen = 100%. The method in brief:
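Luminescent caspase-3/7 readout (aminoluciferin substrate cleavage) in human T-cell leukemia Jurkat cells after 16 hr compound exposure. Concentration-response normalized to DMSO and 100 uM tamoxifen; AC50 by standard Hill equation.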

The nature of assay [16]: Cellular Toxicity (caspase-3) HUV-EC-C (AID 656). Particulars: HUV-EC-C cells, caspase-3 activation (apoptosis), vehicle = 0, 100 µM tamoxifen = 100%; series mostly up to 92.2 µM. In outline:
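Luminescent caspase-3/7 activation (aminoluciferin substrate cleavage) in HUV-EC-C cells after 16 hr compound exposure, 37°C. Signal normalized to DMSO basal and 100 uM tamoxifen as 100%; AC50 from concentration-response fitted with the Hill equation.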

Assay [17] in a line: Cellular Toxicity (caspase-3) SHSY5Y (AID 657).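 Note: cells exposed to compound for 16 hours at 37 °C.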 Particulars: SH-SY5Y caspase-3 activation, DMSO zero, 10 µM staurosporine = 100%; series mostly up to 91.7 µM. In outline: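 Luminescent caspase-3/7 readout (aminoluciferin release) in SH-SY5Y cells after 16 h compound exposure in complete medium. Activity scaled between DMSO basal and 10 uM staurosporine as 100%; concentration-response fitted to Hill equation for AC50.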

Assay [18] can be described thus: Cellular Toxicity (caspase-3) BJ (AID 658).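 Note: cells exposed to compound for 16 hours.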 Conditions: BJ fibroblasts, luminescence, normalized: DMSO 0%, staurosporine 100%; series mostly up to 91.7 µM. The method in brief:
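qHTS, BJ fibroblasts, 1000 cells/well; 5 hr preincubation, 16 hr compound, 37 °C; Caspase-Glo 3/7 reagent, 1 hr RT; luminescence. DMSO = 0%, 10 uM staurosporine = 100%. Hill-equation AC50.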

Assay [19] is described as follows: Cellular Toxicity (caspase-3) MRC-5 (AID 659).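 Note: cells exposed to compound for 16 h at 37 °C.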 Conditions: MRC-5 cells, luminescence, normalized: DMSO 0%, 10 µM staurosporine 100%; series mostly up to 91.7 µM. The method in brief: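 MRC-5 fibroblasts, 1500/well; 16 h cpd, 37 °C; Caspase-Glo 3/7, 1 h RT; lumi read. Norm: DMSO = 0%, 10 uM staurosporine = 100%. Hill-fit AC50 from qHTS conc-response.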
Assay [20] can be described thus: Cellular Toxicity (caspase-3) HepG2 (AID 654).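 Note: cells exposed to compound for 16 hours before reading; 0% = DMSO alone and 100% = caspase signal from 100 µM tamoxifen.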 Particulars: HepG2 caspase-3 activation, luminescence; series mostly up to 92.2 µM. The method in brief:
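Luminescent Caspase-Glo 3/7 readout after 16 hr compound exposure of human hepatocellular carcinoma HepG2 cells at 37 °C; qHTS concentration-response, normalized DMSO = 0%, 100 uM tamoxifen = 100%; AC50 by standard Hill equation.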

A number with no mark means an inactive call. Inconclusive results are not listed. Activity calls are given as the source filed them. Unless noted, calls come from the whole dose curve; as a rule, active = well fitted curve in the direction sought with a large enough effect; inconclusive = small, poorly fitted or top-dose-only effect, or another doubt; inactive = no such curve, though single readings can be large; an effect the other way counts as inactive or inconclusive.

Turning to `CC(C)(c1cc(Br)c(OCC(Br)CBr)c(Br)c1)c1cc(Br)c(OCC(Br)CBr)c(Br)c1` (stereo unspecified), the Potency in assay [1] was > 92 µM; in assay [2], 46.9 µM (active); in [3], > 92 µM; in assay [4] it was > 92 µM; in [5], > 92 µM; in [6], > 92 µM. Besides, the result in [7], in assay [16], in assay [17], in assay [18] and in assay [19] was inactive. Moreover, in assay [8], the activity change, negative = cytotoxicity is 5.75%. For the same compound, the Potency entry in [9], in assay [10], in assay [11], in [12], in [13] and in assay [14] was “inactive” in each case. The caspase-3 activation in assay [15] was 99.2% (active).
Turning to `CC(C)C=O`, the Potency in [1], in assay [2], in assay [3], in assay [4], in [5] and in assay [6] was > 92 µM throughout. Further, the result in assay [7], in assay [16], in assay [17], in assay [18] and in assay [19] was inactive. Further, the activity change, negative = cytotoxicity in [8] is -13.8%. For the same compound, the Potency entry in assay [9], in assay [10], in assay [11], in [12], in assay [13] and in assay [14] was “inactive” throughout. In addition, in assay [20], the Potency entry is “inactive”.
`CC(=O)OC(C)C`: the Potency in [1], in [2], in [3], in assay [4], in assay [5] and in assay [6] was > 92 µM throughout. In addition, the result in assay [7], in assay [16], in assay [17], in assay [18] and in assay [19] was inactive. Further, in assay [8], the activity change, negative = cytotoxicity is 3.96%. The Potency result in assay [9], in assay [10], in assay [11], in assay [12], in assay [13] and in [14] was “inactive” each time. Further, in [20], the Potency result was “inactive”.
For the compound `CC(CCl)OC(C)CCl` (stereo unspecified), the Potency in assay [1], in assay [2], in [3], in assay [4], in [5] and in [6] was > 92 µM in each case. In addition, the outcome in [7], in assay [16], in [17] and in [19] was inactive. The activity change, negative = cytotoxicity in [8] is 2.8%. Further, the Potency entry in assay [9], in assay [10], in assay [11], in assay [12], in [13] and in assay [14] was “inactive” in each case. The Potency result in [20] is “inactive”. In assay [15], the caspase-3 activation was 1.36%.
